Test results: PubChem BioAssay AID1159580 (chemical genetic matrix, 2015)
Values joined by “and” are separate entries in the source; they are usually repeats but may differ in a detail not shown here. Equal entries are not always repeated. The campaign covered roughly 5,500 compounds. About 2,000 (36%) were called active. Another 18% or so got no clear call; they are omitted. Some of the results follow. Values without a mark were called inactive. Cut-off read from the data, not from the text of the source: active = normalized growth mostly below about 0.91 (no sharp cut-off); inconclusive = no clear call, values can overlap the other calls; inactive = mostly above about 0.92.

Test: chemical genetic growth profiling, strain panel (AID 1159580);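 note: tested at 20 µM; growth read once vehicle control cultures reached saturation at 30 °C; 1 = growth at the plate median or of vehicle wells; lower values mean less growth of the strain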
Conditions: S. cerevisiae deletion strains, growth OD

NC(N)=N/N=C/c1c(Cl)cccc1Cl
normalized growth (locus YAL021C, strain ccr4, stronger effect = lower value): 0.887 (active) | normalized growth (locus YAL026C, strain drs2, stronger effect = lower value): 0.976 | normalized growth (locus YAL030W, strain snc1, stronger effect = lower value): 0.981 | normalized growth (locus YBL061C, strain skt5, stronger effect = lower value): 0.986 | normalized growth (locus YBR009C, strain hhf1, stronger effect = lower value): 0.941 | normalized growth (locus YBR021W, strain FUR4, stronger effect = lower value): 1.01 | normalized growth (locus YBR023C, strain chs3, stronger effect = lower value): 0.968 | normalized growth (locus YBR171W, strain sec66, stronger effect = lower value): 0.982 | normalized growth (locus YBR229C, strain ROT2, stronger effect = lower value): 1.02 | normalized growth (locus YBR231C, strain swc5, stronger effect = lower value): 0.984 | normalized growth (locus YBR279W, strain paf1, stronger effect = lower value): 0.975 | normalized growth (locus YCL011C, strain gbp2, stronger effect = lower value): 0.963 | normalized growth (locus YCL016C, strain dcc1, stronger effect = lower value): 0.954 | normalized growth (locus YCL029C, strain bik1, stronger effect = lower value): 1.01 | normalized growth (locus YCL069W, strain vba3, stronger effect = lower value): 0.973 | normalized growth (locus YCR088W, strain abp1, stronger effect = lower value): 0.973 | normalized growth (locus YDL005C, strain med2, stronger effect = lower value): 0.972 | normalized growth (locus YDL035C, strain GPR1, stronger effect = lower value): 1.02 | normalized growth (locus YDL040C, strain nat1, stronger effect = lower value): 0.982 | normalized growth (locus YDL074C, strain BRE1, stronger effect = lower value): 1.02 | normalized growth (locus YDL101C, strain DUN1, stronger effect = lower value): 1.01 | normalized growth (locus YDL134C, strain PPH21, stronger effect = lower value): 1.02 | normalized growth (locus YDL185W, strain tfp1, stronger effect = lower value): 1.02 | normalized growth (locus YDL192W, strain arf1, stronger effect = lower value): 1.03 | normalized growth (locus YDR001C, strain nth1, stronger effect = lower value): 0.972 | normalized growth (locus YDR069C, strain doa4, stronger effect = lower value): 0.968 | normalized growth (locus YDR101C, strain arx1, stronger effect = lower value): 1.01 | normalized growth (locus YDR137W, strain rgp1, stronger effect = lower value): 0.922 | normalized growth (locus YDR159W, strain sac3, stronger effect = lower value): 0.919 | normalized growth (locus YDR162C, strain NBP2, stronger effect = lower value): 1.02 | normalized growth (locus YDR195W, strain ref2): 0.97 | normalized growth (locus YDR297W, strain sur2, stronger effect = lower value): 0.978 | normalized growth (locus YDR318W, strain mcm21, stronger effect = lower value): 1.01 | normalized growth (locus YDR334W, strain swr1, stronger effect = lower value): 0.977 | normalized growth (locus YDR335W, strain msn5, stronger effect = lower value): 0.976 | normalized growth (locus YDR388W, stronger effect = lower value): 1.01 | normalized growth (locus YDR392W, strain spt3, stronger effect = lower value): 0.916 | normalized growth (locus YDR502C, strain sam2, stronger effect = lower value): 1.03 | normalized growth (locus YEL003W, strain gim4, stronger effect = lower value): 0.963 | normalized growth (locus YEL037C, strain rad23, stronger effect = lower value): 0.984 | normalized growth (locus YEL061C, strain CIN8 (second series), stronger effect = lower value): 0.972 | normalized growth (locus YEL061C, strain CIN8, stronger effect = lower value): 1.01 | normalized growth (locus YER015W, strain faa2, stronger effect = lower value): 0.992 | normalized growth (locus YER016W, strain bim1, stronger effect = lower value): 0.938 | normalized growth (locus YER110C, stronger effect = lower value): 1.02 | normalized growth (locus YER111C, strain swi4, stronger effect = lower value): 0.963 | normalized growth (locus YER155C, strain BEM2 (second series), stronger effect = lower value): 0.989 | normalized growth (locus YER155C, strain BEM2, stronger effect = lower value): 1 | normalized growth (locus YER167W, strain BCK2, stronger effect = lower value): 1 | normalized growth (locus YFR010W, strain ubp6, stronger effect = lower value): 0.988 | normalized growth (locus YGL078C, strain dbp3, stronger effect = lower value): 1.03 | normalized growth (locus YGL086W, strain mad1, stronger effect = lower value): 1.01 | normalized growth (locus YGL167C, strain pmr1, stronger effect = lower value): 0.981 | normalized growth (locus YGL173C, strain kem1, stronger effect = lower value): 0.977 | normalized growth (locus YGL227W, strain vid30, stronger effect = lower value): 0.964 | normalized growth (locus YGL240W, strain doc1, stronger effect = lower value): 0.986 | normalized growth (locus YGL248W, strain PDE1, stronger effect = lower value): 1.01 | normalized growth (locus YGL253W, strain hxk2, stronger effect = lower value): 0.96 | normalized growth (locus YGR135W, strain pre9, stronger effect = lower value): 1.03 | normalized growth (locus YGR252W, strain gcn5, stronger effect = lower value): 1.03 | normalized growth (locus YHR013C, strain ard1, stronger effect = lower value): 0.889 | normalized growth (locus YHR027C, strain rpn1, stronger effect = lower value): 0.967 | normalized growth (locus YHR030C, strain SLT2, stronger effect = lower value): 1 and 0.981 | normalized growth (locus YHR079C, strain IRE1 (second series), stronger effect = lower value): 1 | normalized growth (locus YHR079C, strain IRE1, stronger effect = lower value): 0.987 | normalized growth (locus YHR094C, strain hxt1, stronger effect = lower value): 1.01 | normalized growth (locus YHR129C, strain ARP1, stronger effect = lower value): 1.01 | normalized growth (locus YHR142W, strain chs7, stronger effect = lower value): 0.978 | normalized growth (locus YHR200W, strain rpn10, stronger effect = lower value): 1.03 | normalized growth (locus YIL066C, strain RNR3, stronger effect = lower value): 1.02 | normalized growth (locus YIL073C, strain SPO22, stronger effect = lower value): 1.04 | normalized growth (locus YIL125W, strain kgd1, stronger effect = lower value): 1.01 | normalized growth (locus YIR030C, strain dcg1, stronger effect = lower value): 1.01 | normalized growth (locus YJL092W, strain hpr5, stronger effect = lower value): 0.978 | normalized growth (locus YJL095W, strain BCK1 (second series), stronger effect = lower value): 0.982 | normalized growth (locus YJL095W, strain BCK1, stronger effect = lower value): 1 and 0.981 | normalized growth (locus YJL115W, strain asf1, stronger effect = lower value): 0.964 | normalized growth (locus YJL129C, strain trk1, stronger effect = lower value): 1.03 | normalized growth (locus YJL134W, strain LCB3, stronger effect = lower value): 1 | normalized growth (locus YJL154C, strain vps35, stronger effect = lower value): 0.969 | normalized growth (locus YJL164C, strain tpk1, stronger effect = lower value): 0.931 | normalized growth (locus YJL166W, strain qcr8, stronger effect = lower value): 0.996 | normalized growth (locus YJL168C, strain set2, stronger effect = lower value): 1.01 | normalized growth (locus YJL187C, strain SWE1 (second series), stronger effect = lower value): 1.02 | normalized growth (locus YJR043C, strain POL32, stronger effect = lower value): 1.02 | normalized growth (locus YJR066W, strain TOR1, stronger effect = lower value): 0.936 | normalized growth (locus YJR075W, strain HOC1, stronger effect = lower value): 1.01
